Measurements reported in PubChem BioAssay (EPA / NIEHS).
Values joined by “and” are separate entries in the source; they are usually repeats but may differ in a detail not shown here. Equal values may be shown once. More than one record can exist for a structure, and the calls need not agree. Active and inactive are the calls of the source. Rule for the calls: active = hit-call score of the fitted dose curve at least 0.9, where 1 is the maximum; inactive = score below 0.9.

Read-out: Cytochrome P450 7A1 (Homo sapiens) (UniProt P22680)
Assay: LTEA_HepaRG_CYP7A1: Life Technologies and Expression Analysis (LTEA) Assay for Cytochrome P450 7A1 (CYP7A1) using HepaRG (AID 2283496)
Conditions: mRNA level, 48 h; actives raise or lower the signal
How it was run: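 HepaRG cells plated 48 h, then switched to serum-free induction medium and exposed in duplicate for 48 h to 8-point half-log series from 100 uM in 0.5% DMSO. CYP7A1 mRNA by qRT-PCR (TaqMan), normalized to ACTB/GAPDH/POLR2A; bidirectional fit versus DMSO.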

Row | Structure (SMILES) | AC50 | outcome
1 | N#Cc1cc(Br)c(O)c(Br)c1 | 19.1 µM (active) | 
2 | COc1nc(NC(C)C)nc(NC(C)C)n1 |  | inactive
3 | COc1cnc(OC)n2nc(NS(=O)(=O)c3c(OCC(F)F)cccc3C(F)(F)F)nc12 | 26.2 µM (active) | 
4 | CCOC(=O)CC(SP(=S)(OC)OC)C(=O)OCC (stereo not drawn) |  | inactive
5 | Cc1cc(Cl)ccc1OCC(=O)O | 24.9 µM (active) | 
6 | CCCCNC(=O)OCC#CI | 50 µM (active) | 
7 | COC(=O)c1ccccc1C(=O)OC |  | inactive
8 | CON(C)C(=O)Nc1ccc(Cl)c(Cl)c1 | 16.8 µM (active) | 
9 | C#CCOS(=O)OC1CCCCC1Oc1ccc(C(C)(C)C)cc1 (stereo not drawn) | 26.6 µM (active) | 
10 | CS/C(C)=N/OC(=O)N(C)SN(C)C(=O)O/N=C(\C)SC | 9.92 µM (active) | 

Read-out: Glutathione S-Transferase (GSTA2), GSTA2 (gene 2939)
Assay: LTEA_HepaRG_GSTA2: Life Technologies and Expression Analysis (LTEA) Assay for Glutathione S-Transferase (GSTA2) using HepaRG (AID 2283497)
Conditions: mRNA level, 48 h; actives raise or lower the signal
How it was run: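 Human HepaRG cells, plated 48 h, then exposed in serum-free induction medium for 48 h to eight half-log concentrations up to 100 uM in 0.5% DMSO, duplicate. GSTA2 mRNA by qRT-PCR, normalized to ACTB/GAPDH/POLR2A; bidirectional fit versus DMSO.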

Row | Structure (SMILES) | AC50 | outcome
11 | N#Cc1cc(Br)c(O)c(Br)c1 | 22 µM (active) | 
12 | CCOC(=O)C(Cl)Cc1cc(-n2nc(C)n(C(F)F)c2=O)c(F)cc1Cl (stereo not drawn) |  | inactive
13 | CC(C)Oc1cc(-n2nc(C(C)(C)C)oc2=O)c(Cl)cc1Cl | 80.8 µM (active) | 
14 | COc1nc(NC(C)C)nc(NC(C)C)n1 |  | inactive
15 | C=CCC1=C(C)C(OC(=O)C2C(C=C(C)C)C2(C)C)CC1=O (stereo not drawn) | 84.3 µM (active) | inactive
16 | CCc1nn(C)c(C(=O)NCc2ccc(C(C)(C)C)cc2)c1Cl | 11.9 µM (active) | 
17 | COc1cnc(OC)n2nc(NS(=O)(=O)c3c(OCC(F)F)cccc3C(F)(F)F)nc12 |  | inactive
18 | CCOC(=O)CC(SP(=S)(OC)OC)C(=O)OCC (stereo not drawn) |  | inactive
19 | Cc1cc(Cl)ccc1OCC(=O)O |  | inactive
20 | COP(=S)(OC)Oc1nc(Cl)c(Cl)cc1Cl |  | inactive
21 | CO/C=C(/C(=O)OC)c1ccccc1Oc1cc(Oc2ccccc2C#N)ncn1 | 81.5 µM (active) and 81 µM (active) and 78.7 µM (active) | 
22 | CNC(=O)ON=CC(C)(C)SC |  | inactive
23 | CC(Oc1ccc(Cl)cc1Cl)C(=O)O (stereo not drawn) |  | inactive
24 | CCCCNC(=O)OCC#CI | 9.92 µM (active) | 
25 | COC(=O)c1ccccc1C(=O)OC |  | inactive
26 | CN(C)C(=S)SSC(=S)N(C)C |  | inactive
27 | CCCCC(CC)COC(=O)c1ccccc1C(=O)OCC(CC)CCCC (stereo not drawn) |  | inactive
28 | C=CCC1=C(C)[C@@H](OC(=O)[C@@H]2[C@@H](C=C(C)C)C2(C)C)CC1=O |  | inactive
29 | CON(C)C(=O)Nc1ccc(Cl)c(Cl)c1 | 50 µM (active) | 
30 | C#CCOS(=O)OC1CCCCC1Oc1ccc(C(C)(C)C)cc1 (stereo not drawn) | 27.7 µM (active) | 
31 | CS/C(C)=N/OC(=O)N(C)SN(C)C(=O)O/N=C(\C)SC |  | inactive
32 | CCCN(CCC)c1c([N+](=O)[O-])cc(S(N)(=O)=O)cc1[N+](=O)[O-] | 91 µM (active) and 68.4 µM (active) and 83.1 µM (active) | 
33 | Oc1ccccc1-c1ccccc1 |  | inactive
34 | COC(=O)C(C)Oc1ccc(Oc2ccc(Cl)cc2Cl)cc1 (stereo not drawn) | 74.4 µM (active) | 
35 | O=C(O)c1nc(Cl)ccc1Cl | 50 µM (active) | inactive

Read-out: Glutamate-cysteine ligase catalytic (GCLC), GCLC (gene 2729)
Assay: LTEA_HepaRG_GCLC: Life Technologies and Expression Analysis (LTEA) Assay for Glutamate-cysteine ligase catalytic (GCLC) using HepaRG (AID 2283498)
Conditions: mRNA level, 48 h; actives raise or lower the signal
How it was run: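 Differentiated human HepaRG cells, plated 48 h then switched to serum-free induction medium, were exposed in duplicate for 48 h to 8 half-log concentrations topping at 100 uM in 0.5% DMSO. GCLC mRNA was quantified by qRT-PCR against ACTB, GAPDH and POLR2A.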

Row | Structure (SMILES) | AC50 | outcome
36 | N#Cc1cc(Br)c(O)c(Br)c1 | 10.3 µM (active) | 
37 | CCOC(=O)C(Cl)Cc1cc(-n2nc(C)n(C(F)F)c2=O)c(F)cc1Cl (stereo not drawn) |  | inactive
38 | CC(C)Oc1cc(-n2nc(C(C)(C)C)oc2=O)c(Cl)cc1Cl | 86.2 µM (active) | 
39 | COc1nc(NC(C)C)nc(NC(C)C)n1 |  | inactive
40 | C=CCC1=C(C)C(OC(=O)C2C(C=C(C)C)C2(C)C)CC1=O (stereo not drawn) |  | inactive
41 | CCc1nn(C)c(C(=O)NCc2ccc(C(C)(C)C)cc2)c1Cl | 50 µM (active) | 
42 | COc1cnc(OC)n2nc(NS(=O)(=O)c3c(OCC(F)F)cccc3C(F)(F)F)nc12 |  | inactive
43 | CCOC(=O)CC(SP(=S)(OC)OC)C(=O)OCC (stereo not drawn) |  | inactive
44 | Cc1cc(Cl)ccc1OCC(=O)O |  | inactive
45 | COP(=S)(OC)Oc1nc(Cl)c(Cl)cc1Cl |  | inactive
46 | CO/C=C(/C(=O)OC)c1ccccc1Oc1cc(Oc2ccccc2C#N)ncn1 |  | inactive
47 | CNC(=O)ON=CC(C)(C)SC |  | inactive
48 | CC(Oc1ccc(Cl)cc1Cl)C(=O)O (stereo not drawn) |  | inactive
49 | CCCCNC(=O)OCC#CI | 0.00766 µM (active) | 
50 | COC(=O)c1ccccc1C(=O)OC |  | inactive
51 | CN(C)C(=S)SSC(=S)N(C)C |  | inactive
52 | CCCCC(CC)COC(=O)c1ccccc1C(=O)OCC(CC)CCCC (stereo not drawn) |  | inactive
53 | C=CCC1=C(C)[C@@H](OC(=O)[C@@H]2[C@@H](C=C(C)C)C2(C)C)CC1=O |  | inactive
54 | CON(C)C(=O)Nc1ccc(Cl)c(Cl)c1 | 80 µM (active) | 
55 | C#CCOS(=O)OC1CCCCC1Oc1ccc(C(C)(C)C)cc1 (stereo not drawn) | 28.2 µM (active) | 
56 | CS/C(C)=N/OC(=O)N(C)SN(C)C(=O)O/N=C(\C)SC |  | inactive
57 | CCCN(CCC)c1c([N+](=O)[O-])cc(S(N)(=O)=O)cc1[N+](=O)[O-] | 70.9 µM (active) and 83.9 µM (active) | inactive
58 | Oc1ccccc1-c1ccccc1 |  | inactive
59 | COC(=O)C(C)Oc1ccc(Oc2ccc(Cl)cc2Cl)cc1 (stereo not drawn) |  | inactive
60 | O=C(O)c1nc(Cl)ccc1Cl |  | inactive
